High-throughput results (PubChem BioAssay)
Shown is part of a subset that was picked to be rich in hits.
CHX counter: Cycloheximide Counterscreen for Small Molecule Inhibitors of Shiga Toxin; cell reporter, cycloheximide protein synthesis inhibition counterscreen; max response, %; 12% of 300,000 active; AID 2314, 2010; in the data active = max response mostly above about 13%, no sharp cut-off; inactive = mostly below about 14%; note: read at 38.3 µM for the half of the compounds with a filed dose
RE007 growth inh: qHTS Assay for Inhibitors of the HIV-1 protein Vpr; S. pombe RE007 Vpr strain, BacTiter-Glo ATP luminescence, 24 h; Potency, µM (titrated, usually from 92.2 µM), hits mostly inhibitors; 0.21% of 360,000 active; active = well fitted falling curve with a large enough effect; inconclusive = small, poorly fitted or top-dose-only effect; inactive = no such curve, though single readings can be large or run the other way; note: nearly all actives have a fitted effect of over 50% in size
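Fission yeast strain RE007, carrying one chromosomally integrated HIV-1 vpr copy, was seeded at OD 0.01 in PMG+AL medium with 23 nL pinned compound. After 24 h at 30 °C and 99% humidity, viability was read by BacTiter-Glo luminescence.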
TbPYK inhibitor: qHTS of Trypanosoma Brucei Inhibitors. TbPYK enzyme, Kinase-Glo Plus ATP luminescence, 45 min. Potency, µM (series often up to 76.8 µM), most hits filed as inhibitors. 0.12% of 410,000 active; note: nearly all actives have a fitted effect of over 50% in size
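Quantitative HTS: titrated library compounds versus trypanosomal pyruvate kinase in TEA buffer (pH 7.2) containing KCl, MgCl2, BSA and Tween-20. Reactions were initiated with ADP, 130 uM final. Kinase-Glo Plus luminescence was read after 45 min at RT.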
LmPK inhibitor: qHTS Assay for Inhibitors of Leishmania Mexicana Pyruvate Kinase (LmPK); purified LmPK, Kinase-Glo ATP luminescence, 1 h; Potency, µM (doses to about 57.5 µM), actives largely listed as inhibitors; 0.37% of 290,000 active; AID 1721, 2009
Target sequence (Q27686 whole entry, looked up): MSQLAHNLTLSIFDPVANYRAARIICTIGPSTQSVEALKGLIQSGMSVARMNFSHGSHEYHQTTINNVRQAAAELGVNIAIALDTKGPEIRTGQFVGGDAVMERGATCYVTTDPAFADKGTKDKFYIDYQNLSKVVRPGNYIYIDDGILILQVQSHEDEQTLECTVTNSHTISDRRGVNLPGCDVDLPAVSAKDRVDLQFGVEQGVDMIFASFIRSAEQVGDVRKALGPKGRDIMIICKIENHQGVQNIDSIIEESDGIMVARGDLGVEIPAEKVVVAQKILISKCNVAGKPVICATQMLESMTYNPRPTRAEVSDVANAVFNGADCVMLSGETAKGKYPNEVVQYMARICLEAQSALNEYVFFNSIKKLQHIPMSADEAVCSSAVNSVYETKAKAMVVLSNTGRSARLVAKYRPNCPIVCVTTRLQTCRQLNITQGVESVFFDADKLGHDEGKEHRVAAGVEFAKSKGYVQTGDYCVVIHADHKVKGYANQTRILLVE
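Purified LmPK (0.1 nM) with 0.5 mM PEP and 0.1 mM ADP in imidazole buffer pH 7.2 with MgCl2/KCl, 1 h at room temperature. ATP formed was read by luciferase luminescence and normalized to no-enzyme and uninhibited controls.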
FBPA Giardia inh: qHTS Assay for Inhibitors of Fructose-1,6-bisphosphate Aldolase from Giardia Lamblia. A8B2U2. purified Giardia FBPA. Potency, µM (highest dose often 59.6 µM), usual class: inhibitors. 0.71% of 290,000 active; note: nearly all actives have a fitted effect of over 55% in size
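Giardia FBPA (40 nM reagent) was preincubated 10 min at RT with compound (up to 57.5 uM final), then substrate plus GAPDH/TPI/NAD/arsenate coupling system with diaphorase/resazurin was added; resorufin fluorescence (525/598 nm) was read after 20 min.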
Shiga inhibitor: A qHTS for Small Molecule Inhibitors of Shiga Toxin; Vero cells, Shiga toxin protein synthesis inhibition reporter; inhibition, % at 38.7 µM; 9.2% of 290,000 active; AID 2315, 2010; in the data active = inhibition mostly above about 28%, no sharp cut-off; inactive = mostly below about 43%
Numbers stand for hits. Unless noted, calls come from the whole dose curve; as a rule, active = well fitted curve in the direction sought with a large enough effect; inconclusive = small, poorly fitted or top-dose-only effect, or another doubt; inactive = no such curve, though single readings can be large; an effect the other way counts as inactive or inconclusive.

Results for O=C(CCCN1C(=O)[C@H]2CC=CC[C@H]2C1=O)NCc1nc(-c2ccc(Cl)cc2)no1 ?
CHX counter: inactive; RE007 growth inh: inactive; TbPYK inhibitor: inactive; LmPK inhibitor: inactive; Shiga inhibitor: inactive

Results for CCNC(=O)c1cnc2sc(N3CCCCCC3)nn2c1=O ?
TbPYK inhibitor: inactive

Results for O=C(Nc1nc(-c2cc(Cl)sc2Cl)cs1)c1ccccc1 ?
CHX counter: 49; RE007 growth inh: inactive; TbPYK inhibitor: inactive; LmPK inhibitor: inactive; FBPA Giardia inh: inactive; Shiga inhibitor: 167

How did Cc1ccc(Nc2nc(N/N=C/c3c[nH]c4ccccc34)nc(N3CCOCC3)n2)cc1 do in these assays?
CHX counter: 14.7; RE007 growth inh: inactive; TbPYK inhibitor: inactive; LmPK inhibitor: inactive; FBPA Giardia inh: inactive; Shiga inhibitor: inactive

How did Cc1ccc(Cl)cc1N1CCN(S(=O)(=O)c2ccc3oc(=O)c4ncn(C)c4c3c2)CC1 do in these assays?
TbPYK inhibitor: inactive

What do the screens show for `Cc1ccc(-n2ncc3c(N(CC(C)C)CC(C)C)ncnc32)c(C)c1`?
TbPYK inhibitor: inactive

What do the screens show for `Cc1ccc(C2C(=O)N(C3CCCCCC3)CC(=O)N2C(C)C)cc1` (stereo not drawn)?
TbPYK inhibitor: inactive

What do the screens show for `Nc1nc2ccccc2[nH]1`?
CHX counter: inactive; RE007 growth inh: inactive; TbPYK inhibitor: inactive; LmPK inhibitor: inactive; FBPA Giardia inh: inactive; Shiga inhibitor: inactive

How did O=C(Cc1ccc(F)cc1)NC1CC(=O)N(c2ccccc2)C1 (stereo not drawn) do in these assays?
TbPYK inhibitor: inactive

What do the screens show for `Cc1ccc(Nc2nc(C(=O)NCC3CCCO3)cs2)cc1` (stereo not drawn)?
CHX counter: 24; RE007 growth inh: inactive; TbPYK inhibitor: inactive; LmPK inhibitor: inactive; FBPA Giardia inh: inactive; Shiga inhibitor: 51

What do the screens show for `O=C(NNC(=S)NCc1ccco1)c1cccs1`?
CHX counter: inactive; RE007 growth inh: inactive; TbPYK inhibitor: inactive; LmPK inhibitor: inactive; FBPA Giardia inh: inactive; Shiga inhibitor: inactive

What do the screens show for `CCOC(=O)N1CCN(C(=O)c2cc(COc3cccc(C(F)(F)F)c3)on2)CC1`?
CHX counter: 46.2; RE007 growth inh: inactive; TbPYK inhibitor: inactive; LmPK inhibitor: inactive; FBPA Giardia inh: inactive; Shiga inhibitor: 59.9

Results for O=C1CC(NN2CCCCC2)C(=O)N1c1ccccc1 (stereo not drawn) ?
CHX counter: 12.6; RE007 growth inh: inactive; TbPYK inhibitor: inactive; LmPK inhibitor: inactive; FBPA Giardia inh: inactive; Shiga inhibitor: inactive

How did CCCOC(=O)c1ccc(NC(=O)Oc2ccccc2)cc1 do in these assays?
CHX counter: inactive; RE007 growth inh: inactive; TbPYK inhibitor: inactive; LmPK inhibitor: inactive; FBPA Giardia inh: inactive; Shiga inhibitor: inactive

What do the screens show for `O=C(Oc1oc(-c2ccco2)nc1C=Nc1ccc(Cl)cc1)c1ccco1`?
CHX counter: 23; RE007 growth inh: inconclusive; TbPYK inhibitor: inactive; LmPK inhibitor: inactive; FBPA Giardia inh: inactive; Shiga inhibitor: 51

Results for Cc1cc(C(=O)COC(=O)c2cccc(S(=O)(=O)N(C)C)c2)c(C)n1CC1CCCO1 (stereo not drawn) ?
RE007 growth inh: inactive; TbPYK inhibitor: inactive

How did CC(=O)c1ccc(N2CCN(C(=O)c3cn(C)c(=O)c4c3c3ccccc3n4C)CC2)cc1 do in these assays?
TbPYK inhibitor: inactive

How did O=C(Nc1nc2ccc(F)cc2s1)Oc1ccccc1 do in these assays?
CHX counter: inactive; RE007 growth inh: inactive; TbPYK inhibitor: inactive; LmPK inhibitor: inactive; FBPA Giardia inh: inactive; Shiga inhibitor: inactive

Results for c1cnc(Sc2ccc3nnnn3n2)nc1 ?
CHX counter: inactive; RE007 growth inh: inactive; TbPYK inhibitor: inactive; LmPK inhibitor: inactive; FBPA Giardia inh: inactive; Shiga inhibitor: inactive

What do the screens show for `NS(=O)(=O)c1ccc(N/N=C/C=C/c2ccccc2[N+](=O)[O-])cc1`?
CHX counter: 37; RE007 growth inh: inactive; TbPYK inhibitor: inactive; LmPK inhibitor: inactive; FBPA Giardia inh: inactive; Shiga inhibitor: 80

How did CCc1ccc(NC(=O)C(C)Sc2nnc(CN3CCCC3)o2)cc1 (stereo not drawn) do in these assays?
RE007 growth inh: inactive; TbPYK inhibitor: inactive

Results for CCc1ccc(N(C(=O)c2ccco2)C(C(=O)NC2CCCC2)c2cccnc2)cc1 (stereo not drawn) ?
CHX counter: inactive; RE007 growth inh: inactive; TbPYK inhibitor: inactive; LmPK inhibitor: inactive; FBPA Giardia inh: inactive; Shiga inhibitor: inactive

Results for CC(C)(C)c1ccc(-c2cc(-c3ccccc3O)[nH]n2)cc1 ?
CHX counter: 27; RE007 growth inh: inconclusive; TbPYK inhibitor: inactive; LmPK inhibitor: inactive; FBPA Giardia inh: inactive; Shiga inhibitor: 59

What do the screens show for `O=C(CSc1nc2c(sc3ccccc32)c(=O)n1CCCC(=O)NC1CCCC1)Nc1ccc(F)cc1`?
TbPYK inhibitor: inactive

What do the screens show for `CCn1c(Sc2ccc([N+](=O)[O-])cn2)nnc1-c1ccco1`?
CHX counter: inactive; RE007 growth inh: inactive; TbPYK inhibitor: inactive; LmPK inhibitor: inactive; FBPA Giardia inh: inactive; Shiga inhibitor: inactive

What do the screens show for `O=C(CCc1nc(-c2ccccc2F)no1)NC1CCCCC1`?
CHX counter: 8.6; RE007 growth inh: inactive; TbPYK inhibitor: inactive; LmPK inhibitor: inactive; FBPA Giardia inh: inactive; Shiga inhibitor: inactive

How did Cc1ccc(/C=C/C(=O)N2CCc3ccccc3C2)cc1 do in these assays?
CHX counter: 11.4; RE007 growth inh: inactive; TbPYK inhibitor: inactive; LmPK inhibitor: inactive; FBPA Giardia inh: inactive; Shiga inhibitor: inactive

Results for O=C(COC(=O)c1ccc(Cl)nc1)c1ccc2c(c1)OCCO2 ?
CHX counter: 44; RE007 growth inh: inactive; TbPYK inhibitor: inactive; LmPK inhibitor: inactive; FBPA Giardia inh: inactive; Shiga inhibitor: 100

What do the screens show for `O=c1c2c3c(sc2nc(N2CCNCC2)n1CCc1ccccc1)CCCCC3`?
CHX counter: inactive; RE007 growth inh: inactive; TbPYK inhibitor: inactive; LmPK inhibitor: inactive; FBPA Giardia inh: inactive; Shiga inhibitor: inactive

What do the screens show for `O=C(NCCCN1CCCC1=O)Nc1ccc([N+](=O)[O-])cc1`?
CHX counter: 18; RE007 growth inh: inactive; TbPYK inhibitor: inactive; LmPK inhibitor: inactive; FBPA Giardia inh: inactive; Shiga inhibitor: inactive

Results for Cc1ccc(SCC(c2ccccc2)N2CCN(CCc3ccccc3)CCC2=O)cc1 (stereo not drawn) ?
CHX counter: 48; FBPA Giardia inh: inactive; Shiga inhibitor: 35

What do the screens show for `COc1ccc(-c2c(C3C4C=CCCC4(C)C(=O)N3Cc3ccccc3)ccc3ccccc23)cc1OC` (stereo not drawn)?
CHX counter: inactive; FBPA Giardia inh: inactive; Shiga inhibitor: inactive
